Bioassay records deposited in PubChem BioAssay by several laboratories.
An excerpt weighted towards active compounds, which were near 3.3% of everything screened.
NRP1-CendR mod = NRP-1/CendR interaction modulation; inhibition, % at 25 µM; AID 602438; 360,000 tested, 0.85% active; FAM-RPARPAR peptide binding to NRP-1, fluorescence polarization; O14786;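 active means inhibition or corrected inhibition above about 18%, plus a signal ratio from 0.5 to 1.5, limit read from the data, passing the limit was not always enough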
HNF4A DNA FP = change in binding of human HNF4 alpha to DNA. P41235. HNF4a-FITC DNA binding, fluorescence polarization, 1 h. activity change, % at 10 µM. 360,000 tested, 0.3% active. AID 1224865; in the data active means activity change above about 30%, passing the limit was not always enough
Rpn11 inh = Rpn11 (human) deubiquitinase inhibition; O00487; human 26S proteasome, Ub4-pepOG fluorescence polarization; 20S core pre-blocked with epoxomicin; inhibition, % at 20 µM; 360,000 tested, 0.59% active;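 active means inhibition at 20 µM, scaled to each plate's controls, above about 33%, limit read from the data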
Target sequence (O00487 whole entry, looked up): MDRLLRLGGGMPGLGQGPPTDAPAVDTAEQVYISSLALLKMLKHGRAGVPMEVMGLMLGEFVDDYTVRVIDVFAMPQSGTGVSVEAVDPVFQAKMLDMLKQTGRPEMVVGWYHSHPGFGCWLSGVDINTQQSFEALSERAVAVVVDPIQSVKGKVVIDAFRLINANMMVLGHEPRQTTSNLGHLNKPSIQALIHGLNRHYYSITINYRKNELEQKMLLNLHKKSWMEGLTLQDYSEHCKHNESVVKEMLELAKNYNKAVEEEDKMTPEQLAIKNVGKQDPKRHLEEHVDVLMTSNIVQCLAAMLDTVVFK
PHOSPHO1 inh = blocks human PHOSPHO1 phosphatase activity; inhibition, % at 13.3 µM; 290,000 tested, 1.1% active; recombinant PHOSPHO1, absorbance phosphatase assay; in the data active means inhibition above about 60%
Target sequence (Q8TCT1 whole entry, looked up): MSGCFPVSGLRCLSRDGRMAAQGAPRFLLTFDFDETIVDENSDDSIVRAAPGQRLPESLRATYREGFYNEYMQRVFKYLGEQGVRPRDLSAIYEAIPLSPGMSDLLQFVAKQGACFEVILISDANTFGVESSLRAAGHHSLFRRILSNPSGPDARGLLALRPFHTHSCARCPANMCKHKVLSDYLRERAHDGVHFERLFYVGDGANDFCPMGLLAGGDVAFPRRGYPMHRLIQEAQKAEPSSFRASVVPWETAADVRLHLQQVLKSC
CTSL1 counter = counter-screen for PFM18AAP inhibitors: inhibitors of F. hepatica cathepsin L1; 300,000 tested, 0.49% active; AID 1906; inhibition, % at 5.96 µM; recombinant F. hepatica cathepsin L1, Z-Leu-Arg-MCA fluorescence;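 active means inhibition above the mean of all tested compounds plus 3 SD, set per screening campaign, cut at about 17% in these data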;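 further: 0% = plate median of test compound wells and 100% = 1 µM Z-Phe-Ala-diazomethylketone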
TPT1 inhibitor = blocks Candida albicans tRNA 2'-phosphotransferase. 300,000 tested, 0.81% active. inhibition, % at 5 µM. recombinant caTPT1, FP RNA substrate dephosphorylation. AID 1962;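 active means inhibition above the mean of all tested compounds plus 3 SD, set per screening campaign, cut at about 24% in these data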;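 further: plate controls were DMSO alone for no effect and ferristatin control at 100 nM for full effect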
Starred values were filed as active, the others as inactive; . = no result given.

SMILES | NRP1-CendR mod | HNF4A DNA FP | Rpn11 inh | PHOSPHO1 inh | CTSL1 counter | TPT1 inhibitor
COc1ccc(CCn2c(=N)c(C(=O)NC3CCCC3)cc3c(=O)n4ccccc4nc32)cc1 | 3 | 3 | -2 | 12 | 3 | 2
COc1ccc(C(=O)N2CCN(CCNC(=O)C(=O)Nc3ccc(F)cc3)CC2)cc1OC | 11 | 2 | -1 | 26 | -2 | -1
CCOC(=O)c1c(NC(=O)COc2ccccc2OCC)sc2c1CC(C)(C)NC2(C)C | 9 | 3 | 7 | . | 5 | 2
CCC(C)[C@H](NC(=O)NCCCOC(C)C)C(=O)OC (some centres undefined) | 9 | -1 | -4 | 41 | -3 | -3
CCN(CC)C(=O)[C@H]1C[C@H](CC(=O)NCCc2ccccn2)C(=O)N2CCc3c([nH]c4ccc(Cl)cc34)[C@]12C | -5 | -5 | 4 | . | . | .
Cc1ccc(NC(=O)Nc2cccs2)cc1 | -21 | 3 | 5 | 9 | 4 | 7
O=c1[nH]c(-c2ccncc2)nc2ccccc12 | 18 | 4 | -4 | 98* | -2 | -5
Oc1ccc(-c2c(C3=CCCCC3)sc3ccccc23)cc1 | 6 | 2 | 0 | 4 | 0 | 0
NS(=O)(=O)c1ccc(NC(=O)COC(=O)CSc2n[nH]c(-c3ccccc3)n2)cc1 | -2 | -1 | 1 | 71* | -35 | 3
COc1cc(C2CC(c3cccs3)=NN2C(=O)CCl)ccc1OC(F)F (centres undefined) | -7 | 1 | 5 | 32 | 59* | 3
CCCCn1c(N)c(N(CC(C)C)C(=O)C2CCN(S(=O)(=O)c3ccc(F)cc3)CC2)c(=O)[nH]c1=O | 12 | 1 | 2 | 12 | . | .
O=c1cc(O)n(-c2ccc(Cl)cc2)c(=S)[nH]1 | -2 | 4 | 18 | 82* | 2 | 12
N#CC1=C2SCN(c3ccccc3)CN2C(=O)CC1c1c(Cl)cccc1Cl (centres undefined) | -7 | 0 | 9 | 92* | -1 | 2
O=C(Cn1nc(CNc2ccc(Cl)cc2)[n+]2c1CCCCC2)c1ccccc1 | 3 | -4 | -2 | 9 | -1 | -7
Cn1c(N)c(C(=O)Nc2ccc3ccccc3c2)sc1=S | -34 | 14 | 32 | 96* | -2 | 14
COc1cc(C(Nc2ccccn2)c2ccc3ccc(C)nc3c2O)cc(OC)c1O (centres undefined) | -19 | 0 | 15 | 73* | 3 | 1
COC(=O)C1=C(C)N(c2cccc(C)c2)C(=O)/C1=C\c1cccs1 | 28* | -1 | 4 | 43 | 8 | 3
CCOC(=O)c1c2ccc(OCC(=O)N/N=C/c3ccc(C)cc3)cc2n2ccccc12 | -10 | 0 | -5 | 24 | -3 | -9
CCC1=C(OC(=O)N(CC)CC)N2C(=O)OC(=NCCOC)[C@]2(Cc2ccccc2)[C@H]2C1=CC[C@H]1C(=O)N(CC)C(=O)[C@H]12 | 19 | 2 | -1 | 31 | 3 | -3
COc1ccc(/C=C/C(=O)OCC(=O)Nc2ccc3c(c2)OCO3)cc1 | 21* | 11 | -2 | . | . | .
COC(=O)CSc1nnc(-c2ccc(OC)c(OC)c2)o1 | -1 | 5 | 0 | 33 | 3 | -4
O=C(COC(=O)CCC(=O)c1ccc(F)cc1)Nc1ccccc1 | -6 | -1 | -4 | 7 | -43 | -1
CCCc1nc2oc3c(NCCCN(C)C)ncnc3c2c2c1CCCC2 | -11 | 10 | -2 | 61* | -3 | 0
CC(=O)c1c(C)[nH]c(C(=O)CSc2nc3ccccc3c(=O)n2CCCN2CCOCC2)c1C | -4 | -2 | -1 | -25 | 5 | 3
O=C(CCc1ccc(O)cc1)NNC(=S)NCCc1ccccc1 | -4 | -2 | 2 | -89 | -2 | 1
SMILES | NRP1-CendR mod | HNF4A DNA FP | Rpn11 inh | PHOSPHO1 inh | CTSL1 counter | TPT1 inhibitor
CCOC(=O)N1CCN(C(=O)c2ccc(CS(=O)Cc3ccccc3Cl)o2)CC1 (centres undefined) | 8 | -3 | -4 | 37 | 2 | -1
COc1ccc2ccccc2c1/C=N/NC(=O)c1cccc(C)c1 | -10 | 0 | 4 | . | 18* | 1
COc1ccc(-c2cc(=O)oc3cc(OCC(=O)Nc4ccc(CCO)cc4)ccc23)cc1 | 1 | -2 | -5 | 13 | 2 | -1
Cc1cc(NC(=O)Cn2cnc3sc(C)c(-c4ccccc4)c3c2=O)no1 | 1 | 1 | 0 | -8 | . | .
CC(C)CNC(=O)c1ccc(-c2ccc(F)c(F)c2)c2ccoc12 | 4 | -1 | 12 | . | . | .
CCOC(=O)c1nnc2cc(-c3ccc(Br)cc3)nn2c1C | -13 | 3 | -1 | 3 | 2 | 1
CSc1ccc(C2C(C#N)=C(N)N(c3ccccc3)C3=C2C(=O)CCC3)cc1 (centres undefined) | -17 | 2 | 6 | -13 | -4 | 0
CC(C)n1nccc1NC(=O)COC(=O)c1ccc(NC(N)=O)cc1 | 24* | 4 | 0 | . | . | .
Cn1cccc1C1Nc2ccccc2NC2=C1C(=O)CC(C)(C)C2 (centres undefined) | 22* | -9 | -49 | 29 | 4 | -6
COC(=O)c1c(NC(=O)CN2CCC3(O)CCCCC3C2c2cc(OC)ccc2OC)sc(C)c1C (centres undefined) | 27* | 12 | 24 | -9 | 7 | -2
Cn1cc(S(=O)(=O)Nc2ccc(Br)cc2F)c(=O)n(C)c1=O | 1 | 1 | -9 | -11 | 1 | 1
CN1CCN(C2=C(Cl)C(=O)N(c3ccc(Cl)c(Cl)c3)C2=O)CC1 | -12 | -2 | -4 | 11 | 40* | -4
CC1CCCC(NC(=O)COC(=O)Cc2cn3ccsc3n2)C1C (centres undefined) | -21 | 3 | 8 | 96* | . | .
CNC(=O)c1c(N)sc2c1CCCCC2 | . | . | . | 71* | -6 | -4
Cc1nn(C)cc1/C=N/NC(=O)CSc1ccccn1 | -4 | 1 | 1 | 12 | -2 | -1
COc1ccc(CN2CCN(CCSc3ccc(C)cc3)CC2)c(OC)c1OC | 6 | 1 | 0 | 34 | -6 | -1
Cc1cc(C(=O)C(C)Sc2cccc[n+]2[O-])c(C)n1-c1ccc(Cl)cc1 (centres undefined) | -9 | -2 | 6 | -148 | -7 | 1
